This is part of a sample that, as a whole, favours compounds with a hit. Of some 83,000 tested, about 20% had one in any assay.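 For each line, cells grew in 96-well plates with the test compound present at a single concentration for 48 hours.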 Activity calls are given as the source filed them. How the source made its calls: active means growth percent below 10; inactive means the rest.
Assays:
Assay in all cases: NCI-60 one-dose screen, 48 h (100 = growth as untreated, 0 = no growth, -100 = all killed)
Details in all cases: 10 µM unless noted
[1] = tested on: NCI-H23 lung
[2] = tested on: NCI-H226 lung
[3] = tested on: NCI-H322M lung
[4] = tested on: HOP-62 NSCLC
[5] = tested on: NCI-H460 lung
[6] = tested on: HOP-92 NSCLC
[7] = tested on: NCI-H522 lung
[8] = tested on: A549/ATCC NSCLC
[9] = tested on: 786-0 renal
[10] = tested on: COLO 205 colon

Measured: growth

COc1cc(C2=NN(C(C)=O)C(c3ccc(N(C)C)cc3)C2)cc(OC)c1OC (stereo not given)
inactive: [1] 88.8% | [2] 97.8% | [3] 82.7% | [4] 83.9% | [5] 107% | [6] 79.7% | [7] 72.4% | [8] 90.6% | [9] 79.7% | [10] 108%

CCOC(=O)c1c(C)nn(CC(O)c2ccccc2)c1NC(=O)Nc1cccc(F)c1 (stereo not given)
inactive: [1] 97% | [2] 85.4% | [3] 88.8% | [4] 91.2% | [5] 93.6% | [6] 71.8% | [7] 81.8% | [8] 87% | [9] 88.7% | [10] 102%

COc1cc(/C=C2\CN(S(=O)(=O)c3ccc(C)cc3)C/C(=C\c3cc(CN4CCCCC4)c(O)c(OC)c3)C2=O)cc(CN2CCCCC2)c1O
active: [1] -64% | [2] -52.5% | [3] -74.4% | [4] -81.7% | [5] -72.5% | [6] -75.3% | [7] -58% | [8] -84.9% | [9] -65.4% | [10] -90.2%

C=NNc1ccccc1
inactive: [1] 86.5% | [2] 87.5% | [3] 85.7% | [4] 101% | [5] 102% | [6] 78.1% | [7] 73.7% | [8] 84.3% | [9] 103% | [10] 100%

CCN(CC)c1ccc(/C=N\NC(=O)c2cccc(Nc3ccnc(C(F)(F)F)c3)c2)c(O)c1
inactive: [1] 39.5% | [3] 33% | [4] 29.5% | [6] 20.6% | [7] 41.5% | [8] 31.3%
active: [2] -3.12% | [5] 1.17% | [9] 5.84% | [10] -0.627%

O=C(CCC(=O)c1nc2ncccc2[nH]1)NN1C(=O)CSC1c1ccc(Cl)cc1 (stereo not given)
inactive: [1] 91.4% | [2] 95.9% | [3] 93.5% | [4] 93.9% | [5] 102% | [6] 111% | [7] 83% | [8] 97.3% | [9] 101% | [10] 116%

CCOC(=O)Nc1nc2ccc(SCC(C)C)cc2s1
inactive: [1] 40.9% | [2] 46.6% | [3] 36.7% | [4] 22.6% | [5] 19.3% | [6] 33.6% | [8] 28.5% | [9] 27.8%
active: [7] 4.9% | [10] -14.9%

C/C(=N\O)C(=O)NCCCCCC(=O)Nc1ccccc1
inactive: [1] 99.2% | [2] 110% | [3] 103% | [4] 102% | [5] 111% | [6] 94.4% | [7] 91.1% | [8] 97% | [9] 94.4% | [10] 108%

O=C1/C(=C/c2ccc(Br)cc2)COc2ccc(O)c(O)c21
active: [4] -24.5% | [6] -33.4% | [7] -70.4% | [9] -70.4%
inactive: [1] 18.3% | [2] 71% | [3] 30.7% | [5] 12% | [8] 20.6% | [10] 15.4%

COC(=O)c1c2c(n3ccc(C)cc13)C(=O)c1ccccc1C2=O
inactive: [1] 50.9% | [2] 62.1% | [3] 22.1% | [4] 78.4% | [6] 76.7% | [7] 47.5% | [9] 80.3% | [10] 42.5%
active: [5] 4.07% | [8] -41.6%

COc1ccccc1NC(=O)c1ccc(/C=C/C(=O)c2nccn2C)cc1
inactive: [2] 24.6%
active: [1] -35.7% | [3] -93.4% | [4] -49.5% | [5] -43.5% | [6] -24.3% | [7] -44.8% | [8] -0.305% | [9] -48.4% | [10] -53.1%

CCNc1nc(-c2ccc(F)cc2)c(C#N)c(=O)n1C
inactive: [1] 73.8% | [2] 55% | [3] 57.2% | [4] 51.8% | [5] 74.7% | [7] 52.1% | [8] 58.9% | [9] 64.3% | [10] 62.8%
active: [6] -1.14%

C[C@H]1[C@H](C)CC[C@]2(C(=O)O)CC[C@]3(C)C(=CC[C@@H]4[C@@]5(C)C[C@@H](Cc6cn([C@@H]7O[C@H](CO)[C@@H](O)[C@H](O)[C@H]7O)nn6)[C@H](O)C(C)(C)[C@@H]5CC[C@]43C)[C@H]12
inactive: [1] 97.7% | [2] 94.3% | [3] 102% | [4] 88.9% | [5] 107% | [6] 95.6% | [7] 103% | [8] 89% | [9] 94.6% | [10] 105%

COc1ccc(Nc2ncccc2NC(=O)c2cn(Cc3cccc(Oc4ccccc4)c3)nn2)cc1OC
inactive: [1] 76% | [2] 92.4% | [3] 83.7% | [4] 88% | [5] 97.4% | [6] 81.6% | [7] 77.1% | [8] 86.7% | [9] 90.5% | [10] 81.4%

CC1(C)CC2=C3C=C[C@@H]4[C@@]5(C)CC[C@H](O)C(C)(C)[C@@H]5CC[C@@]4(C)[C@]3(C)CC[C@@]2(C(=O)O)CC1=O
inactive: [1] 41.2% | [2] 32.3% | [3] 55.1% | [4] 50.9% | [5] 63.2% | [7] 51.2% | [8] 39.2% | [9] 21.1% | [10] 67%
active: [6] -5.32%

COc1ccc(/C(C)=C(\c2ccc(Cl)cc2)c2ccc(OCCN3CCCC3)cc2)cc1
active: [5] 2.86% | [9] -31.6% | [10] -29.9%
inactive: [1] 58.8% | [2] 85% | [3] 49.6% | [4] 59.2% | [6] 56.4% | [7] 69.9% | [8] 25.5%

COc1ccc2c(O)c(/C=C3\N=Nc4ccccc43)oc2c1C[C@H]1CCNC[C@H]1F
active: [10] 0.564%
inactive: [1] 46.8% | [2] 60.6% | [3] 73.4% | [4] 53.6% | [5] 29.8% | [6] 38.6% | [7] 46.7% | [8] 34.4% | [9] 57.8%

COCCCOc1cc(C[C@@H](C[C@H](N)[C@@H](O)C[C@H](C(=O)NCC(C)(C)C(N)=O)C(C)C)C(C)C)ccc1OC
inactive: [1] 99.4% | [2] 102% | [3] 114% | [4] 114% | [5] 112% | [6] 84.5% | [7] 101% | [8] 103% | [9] 103% | [10] 112%

CC(C)c1ccc(C(=O)Nc2sc3cc(O)ccc3c2C#N)cc1
inactive: [1] 46.2% | [2] 58.2% | [3] 61.7% | [4] 41.1% | [5] 23% | [6] 79.2% | [7] 54.2% | [8] 44.6% | [9] 31.2% | [10] 91.8%

COc1cccc(C(=O)OCC(O)C(=O)NC23CC4CC(CC(C4)C2)C3)c1 (stereo not given)
inactive: [1] 102% | [2] 93.5% | [3] 96.4% | [4] 104% | [5] 101% | [6] 91.7% | [7] 86.1% | [8] 90.1% | [9] 101% | [10] 111%

COc1cc2c3c(c1O)-c1ccccc1[C@@H]1OC(=O)N(CC2)[C@H]31
inactive: [1] 100% | [2] 96.7% | [3] 113% | [4] 104% | [5] 100% | [6] 80.8% | [7] 94% | [8] 97% | [9] 102% | [10] 107%

O=C(CCCCCCN1CC(=O)N2[C@@H](c3ccc(Cl)cc3)c3[nH]c4ccccc4c3C[C@H]2C1=O)NO
inactive: [1] 71.3% | [2] 90.2% | [3] 70.3% | [4] 66.4% | [5] 67.6% | [6] 15.3% | [7] 38.2% | [8] 93.6% | [9] 83.9% | [10] 75.3%

CCCCSCC(=O)c1ccccc1
inactive: [1] 86.2% | [2] 99.6% | [3] 89.7% | [4] 80.9% | [5] 109% | [6] 94.5% | [7] 58.2% | [8] 78.1% | [9] 99.8% | [10] 100%

C[C@@H]1O[C@@H](O[C@@H]2C[C@H](c3ccc4c(c3O)C(=O)C3=C(C4=O)[C@@]4(O)C(=O)C[C@](C)(O)C[C@@]4(O)C=C3)O[C@H](C)[C@H]2O)C[C@H](O)[C@@H]1O
inactive: [1] 93.2% | [2] 101% | [3] 108% | [4] 107% | [5] 98.5% | [6] 120% | [7] 82.8% | [8] 94.7% | [9] 101% | [10] 96.9%
